We go through 92 molecules from PubChem BioAssay AID1085 (Emory University Molecular Libraries Screening Center, 2008).

Molecules are shown by their SMILES. Among all 220,000 compounds or so, about 930 (0.42%) were called active. No stated cut-off is given here; in the data, active means inhibition above about 50%; inactive means the rest. This excerpt belongs to a sample that is enriched for actives.

The target of this test is Glycoprotein 42 (Epstein-Barr virus (strain AG876)) (UniProt Q1HVG2). Description: Epstein-Barr virus gp42 inhibitors, primary screen, biochemical, uHTS, fluorescence polarization (AID 1085). Particulars: Fluorescence polarization binding assay, mP read-out; active compounds read high; tested at 21.74 µM. A general note: Fluorescence polarisation rises when a labelled molecule tumbles more slowly, as on binding a larger partner.
Chain of Glycoprotein 42 (Epstein-Barr virus (strain AG876)) (Q1HVG2 whole entry, looked up): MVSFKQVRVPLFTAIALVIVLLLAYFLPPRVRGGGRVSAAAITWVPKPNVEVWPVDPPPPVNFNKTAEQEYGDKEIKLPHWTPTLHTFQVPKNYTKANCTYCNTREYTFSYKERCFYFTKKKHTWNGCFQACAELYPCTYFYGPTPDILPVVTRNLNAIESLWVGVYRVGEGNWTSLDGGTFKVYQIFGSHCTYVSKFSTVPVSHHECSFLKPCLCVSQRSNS
Broadly, the inhibition is the relative decrease from the control value, in per cent. Regarding `COc1cc(N2CCCC2)c(OC)cc1/C=C(/C#N)c1cccc(Br)c1`, the inhibition was 112% (active).
With `COC(=O)c1sccc1NN1C(=O)c2ccccc2C1=O`, the inhibition is -6.24% (inactive).
For `N#Cc1cccc(Nc2c3c(nc4ccccc24)CCCC3)c1` the value was 5.27% (inactive); for `CCO[C@H]1OC(C(=O)N2CCCCCCC2)=C[C@@H](c2ccc(C(F)(F)F)cc2)[C@@H]1CCCO`, 116% (active).
On to `Cc1c(NC(=S)NCc2ccc(F)cc2)cccc1[N+](=O)[O-]`, for which the inhibition is -0.91% (inactive).
Consider `CCc1nnc(NC(=O)Cc2cccs2)s1`, for which the inhibition was 15.8% (inactive).
As for `Cc1ccc(NC(=S)Nc2ncccc2C)c(C)c1`, the inhibition was -9.14% (inactive).
For `CN(C)c1ccc(NC(=S)N(CCc2ccccc2)C2CC(=O)N(c3c(Cl)cccc3Cl)C2=O)cc1` (configuration not stated) the value was -7.96% (inactive).
For `CN1CCc2nc(SC(C(=O)O)c3ccccc3)c(C#N)c(-c3cccs3)c2C1` (configuration not stated) the value was 6.93% (inactive); for `CCOCCCN(C(=O)Cn1nnc(-c2ccc(OC)c(OC)c2)n1)C(CC)C(=O)NC1CCCC1` (configuration not stated), 2.09% (inactive).
As for `COCCOC(=O)c1sc(=S)n(CCOC)c1N`, the inhibition is 85.3% (active).
On to `C/C(CC(=O)N1CCN(C=O)CC1)=N\NC(=O)c1ccc(Br)cc1`, for which the inhibition is 8.36% (inactive).
On to `Cc1cc(C)n2nc(C(=O)N3CCN(Cc4ccc5c(c4)OCO5)CC3)nc2n1`, for which the inhibition was -5.29% (inactive).
With `O=C(Cc1cccs1)Nc1nnc(C2CC2)s1`, the inhibition was -0.17% (inactive).
For `COc1ccc(/C=N/NC(=O)CNC(=O)c2ccc(S(=O)(=O)N3CCCC3)cc2)c(OC)c1`, the inhibition is -7.62% (inactive).
Turning to `Cc1ccc(C(=O)NNc2ncnc3ccccc23)cc1`, the inhibition was -1.4% (inactive).
On to `Cc1ccc(-c2nnc(SCC(=O)N/N=C/c3cccs3)n2-c2ccc(C)cc2)cc1`, for which the inhibition was -4.61% (inactive).
Turning to `[O-][N+]12CCCCC1CCCC2CO` (configuration not stated), the inhibition was -12% (inactive).
With `CCO[C@H]1OC(C(=O)N2CCOCC2)=C[C@@H](c2ccc3c(c2)OCO3)[C@@H]1CCCO`, the inhibition was -9.61% (inactive).
`O=C(c1[nH]ncc1-c1ccc(Cl)cc1)C1CO1` (configuration not stated): the inhibition is -0.17% (inactive).
For `Cc1cs/c(=N\N=C\c2ccc(O)cc2)n1Cc1ccco1` the value was 8.07% (inactive).
For `Nc1ccc2nc3c(=O)[nH]c(=S)[nH]c3nc2c1`, the inhibition is 158% (active).
Turning to `O=c1c2cc3c(=O)n(CC4CCCO4)c(=O)c3cc2c(=O)n1CC1CCCO1` (configuration not stated), the inhibition is -9.61% (inactive).
For `CCNc1nc(N)nc(-c2cc(Cl)ccc2OC)n1` the value was -10.6% (inactive).
With `CCN(CC(=O)Nc1ccc(S(=O)(=O)N2CCCC2)cc1)CC(=O)Nc1cccc(OC)c1`, the inhibition is -7.32% (inactive).
For `Cc1nc2ccccc2cc1C(=O)N/N=C/c1ccc([N+](=O)[O-])cc1` the value was -3.69% (inactive); for `O=C(O)CS/C(=C\c1ccc(F)cc1)c1nc2ccccc2s1`, -2.63% (inactive); for `Cc1cccc(OCCNC(=S)NC(=O)c2cccnc2)c1`, -11% (inactive).
For the molecule `CCOC(=O)c1ccc[n+](CC(=O)Nc2ccccc2OC(F)F)c1`, the inhibition is -15.4% (inactive).
For `FC(F)(F)c1ccc(-n2cn[nH]c2=S)cc1` the value was -0.1% (inactive).
As for `Cc1cccc(N=Nc2c(O)[nH]c3ccc(F)cc23)c1`, the inhibition was 51.7% (active).
On to `COc1cc(/C=C(\C#N)c2nc3c(s2)CC(C)CC3)ccc1O` (configuration not stated), for which the inhibition is -29.5% (inactive).
For `CC1=C(C(=O)OCc2ccccc2)C(c2ccco2)n2ncnc2N1` (configuration not stated), the inhibition is 4.92% (inactive).
For the molecule `Cc1sc2nc(CC(N)=O)[nH]c(=O)c2c1-c1ccccc1`, the inhibition was -7.12% (inactive).
`O=C(Nc1nnc(Cc2ccccc2)s1)c1cnccn1`: the inhibition is 58.2% (active).
The result for `O=C(Nc1ccc2c(c1)OCCO2)c1ccoc1` reads -10.9% (inactive).
Regarding `COc1ccccc1NC(=O)C[n+]1ccccc1`, the inhibition is -3.15% (inactive).
For `CCCC[C@@H]1CN=C(N)N1CCc1cc(C(F)(F)F)cc(C(F)(F)F)c1` the value was -11.3% (inactive); for `CCCNc1c(N)c(=O)c1=O`, 2.64% (inactive); for `N#C/C(=C\C1=C(N2CCOCC2)C(=C\c2ccccc2)/CC1)C(=O)Nc1ccccc1F`, 154% (active).
The result for `Cc1c(C(=O)Nc2cccc(Cl)c2)cn2c(nc3ccccc32)c1C#N` reads -23.4% (inactive).
For `COc1ccc(NC(=O)Cn2c(=O)n(Cc3ccco3)c(=O)c3ccccc32)cc1` the value was -3.89% (inactive).
As to `CCOC(=O)c1sc(=S)n(-c2cccc(OC)c2)c1N`, the inhibition was -17.2% (inactive).
For `COC(=O)Cc1nc2ccccc2[nH]1` the value was -12.7% (inactive); for `CC(=O)Nc1cccc(Oc2cc(C#N)c(C#N)cc2N2CCOCC2)c1`, -5.04% (inactive); for `NC(=O)c1sc2nc3c(c(-c4ccccc4)c2c1N)CCC3`, 68.4% (active).
As for `CCOc1ccc(/C=C(/NC(=O)c2ccccc2)C(=O)NCCC(=O)O)cc1`, the inhibition is 8.99% (inactive).
The result for `N#C/C(=C(/O)Cc1cccc2ccccc12)c1nc2ccccc2s1` reads 4% (inactive); that for `CC(=O)c1ccccc1NC(=O)CC1(CC(=O)O)CCCCC1`, -14.7% (inactive).
With `O=C(Nc1nnc(Cc2ccc(Cl)cc2)s1)c1cccnc1`, the inhibition is -5.07% (inactive).
As to `Cc1cc(-c2nc(C)c(-c3nnc(SCC(=O)Nc4ccccc4)n3C)s2)no1`, the inhibition is -5.93% (inactive).
For `COc1ccc([N+](=O)[O-])cc1NC(=O)c1ccc(N(Cc2ccccc2C)S(C)(=O)=O)cc1` the value was -6.7% (inactive); for `O=C(Nc1cccnc1)c1ccc(Cl)c([N+](=O)[O-])c1`, -3.95% (inactive).
The result for `O=C(Nc1ccc(N2CCN(C(=O)c3ccccc3)CC2)c(Cl)c1)c1ncn[nH]1` reads -5.31% (inactive).
The result for `COc1ccc(OCC(=O)NN2Cc3ccccc3C2=N)cc1` reads -18.4% (inactive); that for `CCN1CC=C2C(C#N)=C(N)C(C#N)(C#N)[C@H](c3ccoc3)[C@H]2C1`, 56.6% (active).
For the molecule `COc1ccccc1NC(=O)CCSc1nnc(-c2ccc(O)cc2)o1`, the inhibition is 16.2% (inactive).
For `O=C(COc1ccc(/C=N/NC(=O)c2ccc(O)cc2)cc1)Nc1ccc([N+](=O)[O-])cc1` the value was 77.5% (active); for `CN(CCN1CCOCC1)Cc1nc(-c2ccc3c(c2)OCO3)no1`, -2.97% (inactive).
For `Cc1ccc(S(=O)(=O)C(C#N)c2nc3ccccc3nc2N2CCCC2)cc1C` (configuration not stated) the value was 69.2% (active); for `CCO[C@@H]1OC(C(=O)N2CCOCC2)=C[C@H](C)[C@H]1CCCO`, -7.59% (inactive).
The result for `CCCCCC(=O)Nc1ccc(C(=O)N/N=C/c2ccc([N+](=O)[O-])cc2)cc1` reads -19.6% (inactive); that for `Brc1ccc(-c2csc(N/N=C/c3cccnc3)n2)cc1`, 2.77% (inactive).
For the molecule `COc1ccc(-n2cnnc2SCC(=O)Nc2cccc([N+](=O)[O-])c2)cc1`, the inhibition is 6.38% (inactive).
As to `COc1ccc(C2CC(c3ccc(C)cc3)Nc3nc(N)nn32)cc1` (configuration not stated), the inhibition was -6.12% (inactive).
The result for `CSCC[C@H](NC(=O)NC1CCCC1)C(=O)O` reads -16.3% (inactive); that for `CSc1cc(C)[nH]c(=O)n1`, 6.61% (inactive); that for `Cc1ccc(C)c(SCc2nc3sc(C(=O)O)c(C)c3c(=O)[nH]2)c1`, -9.06% (inactive).
In the case of `O=C(C1=C(O)C(=O)N(Cc2ccccc2)C1c1ccco1)c1ccco1` (configuration not stated), the inhibition was -8.71% (inactive).
For `O=C(N/N=C/c1ccc(Cl)cc1)c1nc2ccc([N+](=O)[O-])cc2c(=O)[nH]1` the value was 78.6% (active).
For the molecule `CCNC(=O)CC1C(=O)N(c2ccc(OC)cc2)C(=S)N1CCc1ccncc1` (configuration not stated), the inhibition was -17.4% (inactive).
For `Cc1nn(-c2cc(Cl)ccc2N)c(=O)c2ccccc12` the value was -22.9% (inactive); for `CCOC(=O)Nc1ccccc1N1C(=O)c2ccccc2C1=O`, -16.9% (inactive); for `CN1CCN(CCNC(=O)Nc2ccc([N+](=O)[O-])cc2)CC1`, -6.33% (inactive).
On to `O=C(O)COc1ccc(-c2nccc(-c3cccs3)n2)cc1`, for which the inhibition is 50.4% (active).
`CC(=O)Nc1ccc(NC(=O)c2sc3nc4c(c(-c5ccc(C)cc5)c3c2N)CCC4)cc1`: the inhibition was -13.2% (inactive).
For `O=C(N/N=C/c1ccc([N+](=O)[O-])cc1)c1c[nH]c2ccccc12`, the inhibition is -12.7% (inactive).
The result for `COCCn1c(Cc2cccn2C)nnc1SCC(=O)Nc1nccs1` reads 0.89% (inactive); that for `Cc1cc(SCC(=O)NCCN2C(=O)CSC2=O)nc2ccccc12`, -6.4% (inactive); that for `NC1=NC(=O)C2(COC(c3ccccc3Cl)OC2)S1` (configuration not stated), -11.7% (inactive).
The result for `Cc1cccc(NC(=O)c2sc3nc4c(c(-c5ccco5)c3c2N)CCC4)c1` reads -22.7% (inactive); that for `CCN(CC)P(=O)(Nc1ccc(SC(F)F)cc1)c1ccc(N(C)C)cc1NC(=O)c1ccco1` (configuration not stated), -14.5% (inactive).
The result for `Clc1cccc(CN2COc3c(cc(Cl)c4cccnc34)C2)c1` reads 1.66% (inactive); that for `COc1ccc(C2C=C(c3ccc(Br)cc3)Nc3nc(NS(C)(=O)=O)nn32)cc1` (configuration not stated), 80.6% (active).
On to `CC(=O)NC(NC(=S)Nc1c(C)n(C)n(-c2ccccc2)c1=O)C(Cl)(Cl)Cl` (configuration not stated), for which the inhibition was -9.48% (inactive).
Consider `COc1ccc(N(CCC#N)S(=O)(=O)c2ccc(Cl)cc2)cc1`, for which the inhibition is -7.41% (inactive).
For `Oc1c(Cl)cc(Cl)c(Cl)c1Cc1c(O)c(Cl)cc(Cl)c1Cl` the value was 59.7% (active); for `C=CCn1c(SCC(=O)Nc2nc3ccccc3s2)nnc1-c1ccccc1O`, -0.36% (inactive); for `O=C(CCCCCN1C(=O)c2cccc3cccc(c23)C1=O)NCc1ccco1`, -16.7% (inactive).
For `Cn1cc(CN2CCCC(CO)C2)c(-c2ccc(Oc3ccccc3)cc2)n1` (configuration not stated) the value was -12.6% (inactive).
On to `CCOC(=O)/C(C#N)=C/c1ccc(N2CCCCC2)cc1`, for which the inhibition is -25.7% (inactive).
For `CCOC(=O)C1=C(c2ccccc2)N=C2SCC(=O)N2C1c1ccc(O)c(OC)c1` (configuration not stated) the value was -7.62% (inactive).
